Our source for the cytotoxicity call values is the antibiotic and cytotoxicity screens of Wong et al. (2023).

The whole screen tested about 39,000 compounds, of which about 3,300 (8.5%) were called active. What follows is part of a selection rich in actives, with near analogues and random picks from the rest.

The experiment relates to HepG2. Description: cytotoxicity call (relative viability < 0.9). The following applies: 10 µM.
With `O=c1c(O)c(-c2ccc(O)c(O)c2)oc2c(OC3OC(CO)C(O)C(O)C3O)c(O)cc(O)c12` (stereo unspecified), the cytotoxicity call was “inactive”. For `CCNc1nc(SCC(N)=O)nc(N2CCOCC2)n1` the value was “inactive”; for `C[C@H](CO)N1C[C@H](C)[C@H](CN(C)Cc2ccc(C(=O)O)cc2)OCCCC[C@H](C)Oc2ccc(NC(=O)c3ccccc3)cc2C1=O`, “inactive”; for `COc1ccc(NC(=O)N[C@@H]2CC[C@H](CCNC(=O)CN3CCOCC3)O[C@@H]2CO)cc1`, “inactive”.

On to `CO[C@H]1CN(C)C(=O)c2ccc(NS(=O)(=O)c3cn(C)cn3)cc2OC[C@H](C)N(CC2CC2)C[C@@H]1C`, for which the cytotoxicity call was “inactive”.

With `[O-][NH2+]N(CCO)CCO`, the cytotoxicity call is “inactive”. For the compound `C[C@@H]1CN([C@H](C)CO)C(=O)c2cc(NC(=O)Nc3ccc(C(F)(F)F)cc3)ccc2O[C@@H](C)CCCCO[C@H]1CN(C)C(=O)Nc1ccc(F)cc1`, the cytotoxicity call was “active”. For `C[C@H](CO)N1C[C@H](C)[C@H](CN(C)Cc2ccc3c(c2)OCO3)Oc2ccc(NC(=O)C3CC3)cc2C1=O` the value was “inactive”; for `C=CCN(C(=O)[C@H]1N(C(C)(C)CO)C(=O)[C@H]2[C@H](C(=O)O)[C@@H]3C=C[C@@]21O3)C(C)(C)C`, “inactive”. For `C[C@@H]1CN([C@@H](C)CO)C(=O)c2cc(NC(=O)CCC(F)(F)F)ccc2O[C@@H](C)CCCCO[C@H]1CN(C)C(=O)Nc1ccc(C(F)(F)F)cc1` the value was “inactive”; for `Cc1ccc(S(=O)(=O)Nc2ccc3c(c2)C(=O)N([C@@H](C)CO)C[C@@H](C)[C@@H](CN(C)CC2CCCCC2)OCCCC[C@H](C)O3)cc1`, “inactive”; for `C[C@H](CO)N1C[C@H](C)[C@H](CN(C)C(=O)NC2CCCCC2)OCCCC[C@H](C)Oc2ccc(NC(=O)Cc3ccccc3)cc2C1=O`, “inactive”. For `O=S1(=O)C[C@H](NCc2cccnc2)[C@@H](O)C1` the value was “inactive”; for `COc1cccc(C(=O)Nc2ccc3c(c2)C(=O)N(C)[C@@H]2CC[C@@H](CC(=O)NCC(F)(F)F)O[C@H]2CO3)c1`, “inactive”; for `c1ccc(-c2cccs2)nc1`, “inactive”. On to `COc1cccc(CN(C)C[C@@H]2OCc3ccccc3-c3c(n(C)c4ccccc34)C(=O)N([C@@H](C)CO)C[C@H]2C)c1`, for which the cytotoxicity call is “inactive”. As to `C[C@H]1CN([C@@H](C)CO)C(=O)Cc2cc(NC(=O)Cn3cnnn3)ccc2O[C@H]1CN(C)Cc1ccc(C(=O)O)cc1`, the cytotoxicity call is “inactive”. For `CC1=NNC(=O)CC1` the value was “inactive”. For `O=C(NN1CCCCC1)c1nn(-c2ccc(Cl)cc2Cl)c(-c2ccc(C#Cc3ccc(C(F)(F)F)cc3)s2)c1CNS(=O)(=O)N1CCCC1` the value was “inactive”; for `COc1cccc(OC)c1C(=O)NC1C(=O)N2C1SC(C)(C)C2C(=O)[O-].[Na+]` (stereo unspecified), “inactive”; for `Cc1ccc2c(N)[nH]nc2n1`, “inactive”. For `C[C@@H]1CN([C@H](C)CO)C(=O)Cc2cc(NC(=O)C3CC3)ccc2O[C@@H]1CN(C)Cc1ccc(Oc2ccccc2)cc1` the value was “active”. Regarding `COc1ccc(C(=O)Nc2ccc3c(c2)C(=O)N(C)[C@H]2CC[C@H](CC(=O)NCC4CC4)O[C@H]2CO3)cc1`, the cytotoxicity call is “inactive”. For the compound `C[C@@H]1CN([C@H](C)CO)S(=O)(=O)c2ccc(C#Cc3ccc(F)cc3)cc2O[C@@H]1CN(C)S(C)(=O)=O`, the cytotoxicity call was “inactive”. For `Cc1noc(C)c1S(=O)(=O)Nc1ccc2c(c1)CC(=O)N([C@H](C)CO)C[C@H](C)[C@H](CN(C)Cc1ccncc1)O2` the value was “inactive”; for `C=CCNC1=C2C[C@@H](C)C[C@H](OC)[C@H](O)[C@@H](C)/C=C(\C)[C@H](OC(N)=O)[C@@H](OC)/C=C\C=C(/C)C(=O)NC(=CC1=O)C2=O`, “active”. For `COC(=O)[C@]12CCC(C)(C)C[C@H]1[C@H]1C(=O)C=C3[C@@]4(C)C=C(C#N)C(=O)C(C)(C)[C@@H]4CC[C@@]3(C)[C@]1(C)CC2` the value was “active”; for `C[C@@H]1CN([C@H](C)CO)C(=O)c2cccc(NC(=O)NC3CCCCC3)c2O[C@@H]1CN(C)C(=O)Nc1ccc(C(F)(F)F)cc1`, “inactive”; for `Clc1ccc(CON=C(Cn2ccnc2)c2ccc(Cl)cc2Cl)c(Cl)c1.O=[N+]([O-])O`, “inactive”. For the compound `O=C1OC(=O)[C@H]2[C@@H]1[C@H]1CC[C@H]2O1`, the cytotoxicity call is “active”.

In the case of `Cc1ccc(S(=O)(=O)N(C)C[C@@H]2OCCCC[C@H](C)Oc3ccc(NC(=O)Nc4cccc5ccccc45)cc3C(=O)N([C@H](C)CO)C[C@@H]2C)cc1`, the cytotoxicity call is “inactive”. On to `Cc1ccc(S(=O)(=O)N(C)C[C@@H]2Oc3ccc(NC(=O)Cn4cnnn4)cc3CC(=O)N([C@H](C)CO)C[C@@H]2C)cc1`, for which the cytotoxicity call was “inactive”. For `Cc1cn2c(=O)c(C(=O)O)cnc2s1` the value was “inactive”; for `O.O=C(O)C1C(O)CCC2CN3CCc4c([nH]c5ccccc45)C3CC21` (stereo unspecified), “inactive”; for `C[C@H]1CCCCO[C@H](CN(C)C)[C@@H](C)CN([C@@H](C)CO)C(=O)c2cc(NC(=O)Nc3ccc(C(F)(F)F)cc3)ccc2O1`, “inactive”. For `O=C(C[C@H]1C[C@@H]2c3cc(NC(=O)C4CCOCC4)ccc3O[C@@H]2[C@@H](CO)O1)NCc1ccc(Cl)cc1` the value was “inactive”; for `C[C@H]1CN([C@@H](C)CO)C(=O)Cc2cc(NS(=O)(=O)c3ccccc3)ccc2O[C@@H]1CN(C)Cc1ccc(Oc2ccccc2)cc1`, “inactive”. For `C[C@H](CO)N1C[C@H](C)[C@H](CN(C)Cc2ccc(C(=O)Nc3ccccc3N)cc2)Oc2c(NS(=O)(=O)c3cn(C)cn3)cccc2C1=O` the value was “inactive”.

Regarding `COc1ccc(S(=O)(=O)N(C)C[C@H]2OCCCC[C@H](C)Oc3ccc(NC(=O)Nc4ccc(C(F)(F)F)cc4)cc3C(=O)N([C@H](C)CO)C[C@@H]2C)cc1`, the cytotoxicity call was “active”. Take `C[C@H](CO)N1C[C@H](C)[C@H](CN(C)C(=O)Cc2ccccc2)OCCCC[C@H](C)Oc2ccc(NS(=O)(=O)c3cccs3)cc2C1=O`: the cytotoxicity call is “inactive”. For `C[C@@H]1CN([C@H](C)CO)C(=O)c2cc(NC(=O)Nc3ccc4c(c3)OCO4)ccc2O[C@H]1CN(C)Cc1ccc(-c2ccccc2)cc1` the value was “active”; for `CC(C)Oc1ccccc1OCc1cnnn1CC(=O)NS(=O)(=O)c1ccccc1OC(F)(F)F`, “inactive”; for `C[C@H](NC(=O)C[C@@H]1C[C@@H]2c3cc(NC(=O)Nc4ccc(C(F)(F)F)cc4)ccc3O[C@@H]2[C@@H](CO)O1)c1ccccc1`, “active”. Regarding `CC(C)NC(=O)Nc1cccc2c1O[C@H](CN(C)Cc1ccc3c(c1)OCO3)[C@H](C)CN([C@@H](C)CO)C2=O`, the cytotoxicity call was “inactive”. As for `COC(=O)C1=C2CC[C@H](CO)NC(=O)N[C@@H](Cc3ccccc3)C(=O)NCc3cn(nn3)C[C@H](Cc3ccccc3)NC(=O)c3oc(c(C(=O)OC)c3C(=O)OC)CC[C@H](CO)NC(=O)N[C@@H](Cc3ccccc3)C(=O)NCc3cn(nn3)C[C@H](Cc3ccccc3)NC(=O)C(=C1C(=O)OC)O2`, the cytotoxicity call is “inactive”. For `C[C@H]1CN([C@@H](C)CO)C(=O)c2cccc(NS(=O)(=O)c3ccc(F)cc3)c2O[C@H]1CN(C)S(=O)(=O)c1ccccc1` the value was “inactive”; for `C[C@@H]1CN([C@@H](C)CO)C(=O)c2cccc(NC(=O)c3ccc(-c4nccs4)cc3)c2O[C@H]1CN(C)C(=O)Nc1ccccc1`, “inactive”; for `COc1ccccc1C#Cc1ccc2c(c1)O[C@@H](CN(C)Cc1cncnc1)[C@@H](C)CN([C@@H](C)CO)S2(=O)=O`, “inactive”. For `C[C@@H]1CN([C@@H](C)CO)C(=O)c2cc(NC(=O)CCCCCC(=O)Nc3ccccc3N)ccc2O[C@@H]1CN(C)Cc1ccc(C(F)(F)F)cc1` the value was “inactive”; for `COc1ccc(NC(=O)Nc2ccc3c(c2)C(=O)N([C@@H](C)CO)C[C@@H](C)[C@@H](CN(C)Cc2ccc(C(F)(F)F)cc2)O3)cc1`, “active”. For `CO[C@@H]1CN(C)C(=O)c2ccc(NS(=O)(=O)CC(F)(F)F)cc2OC[C@@H](C)N(C(=O)c2ccc3c(c2)OCO3)C[C@@H]1C` the value was “inactive”; for `COc1ccc([Si](C)(C)[C@@H]2[C@@H](CC(=O)N3Cc4ccccc4C[C@H]3CO)O[C@]3(C(=O)N(Cc4ccc(N5CCOC5=O)cc4)c4ccccc43)[C@H]2C)cc1`, “inactive”.

As for `C[C@@H]1CN([C@H](C)CO)C(=O)c2cc(-c3ccc(C(=O)N(C)C)cc3)cnc2O[C@@H]1CN(C)C(=O)CN(C)C`, the cytotoxicity call is “inactive”. For `CC(=O)c1ccc2c(c1)N(CCCN1CCN(CCO)CC1)c1ccccc1S2.O=C(O)C=CC(=O)O` the value was “inactive”; for `COCC(=O)Nc1ccc2c(c1)C(=O)N(C)[C@@H]1CC[C@H](CC(=O)NCc3ccc(OC)cc3)O[C@H]1CO2`, “inactive”; for `Cl.O=C1CN2Cc3c(ccc(Cl)c3Cl)N=C2N1`, “active”. For `O=C(CCCCCCC(=O)Nc1ccccc1O)N/N=C/c1ccc(N(c2ccccc2)c2ccccc2)cc1` the value was “active”; for `CCCCCCCc1c(C)c(O)cc2c1[nH]c1ccccc12`, “inactive”; for `O=C(CN1CCOCC1)N[C@@H]1CC[C@@H](CCNC(=O)Nc2cc(F)ccc2F)O[C@@H]1CO`, “inactive”. For `CCc1ccc(CCOc2ccc(CC3SC(=O)NC3=O)cc2)nc1.Cl` (stereo unspecified) the value was “inactive”; for `CC(=O)NCCCC[C@@H]1NC(=O)[C@@H]2C[C@H](C(=O)NCCCC[N+](C)(C)C)[C@H](c3cccc(OCCO)c3)N2C1=O`, “active”; for `C[C@@H]1CCCCO[C@@H](CN(C)S(=O)(=O)c2cccs2)[C@H](C)CN([C@@H](C)CO)C(=O)c2cc(NS(=O)(=O)c3ccc(Cl)cc3)ccc2O1`, “inactive”.
